Results on 1 compound are retold here after PubChem BioAssay (NCATS).

The target of assay [1] is Endonuclease 4 (Escherichia coli (strain K12)) (UniProt P0A6C1). The experiment in a line: Counterscreen for APE1 Inhibitors: qHTS Validation Assay for Inhibitors of Endonuclease IV (AID 1708). Also: % is scaled to controls: 0 for no effect and ±100 for the full control effect. The method, boiled down:
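Read-out: fluorescence rise (ex 525/em 598 nm) from incision of a TAMRA/BHQ-2 double-stranded THF abasic-site substrate (50 nM), measured kinetically; third-minus-first read difference gave reaction progress. Enzyme 2 nM.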

Assay [2] is described as follows: qHTS for differential inhibitors of proliferation of Plasmodium falciparum line 7G8 (AID 1815).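 Also: potency is read from the fitted curve at half-maximal effect; parasite growth measured after three days of incubation.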
A short description of assay [3]: qHTS for differential inhibitors of proliferation of Plasmodium falciparum line 3D7 (AID 1876).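 Also: parasite growth measured after three days of culture; 0% = vehicle wells and -100% = reference inhibitor wells.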
Assay [4] can be described thus: qHTS for differential inhibitors of proliferation of Plasmodium falciparum line Dd2 (AID 1882).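 Also: series mostly up to about 29 µM; compound exposure of 72 h on infected erythrocytes; plate controls were DMSO vehicle for no effect and 0.29 µM artemisinin for full effect; nearly all actives have a fitted effect of over 65% in size.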 The note with it: Potency: Plasmodium falciparum Dd2 proliferation inhibition. The method, boiled down:
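RBC culture, 0.3% parasitemia / 2.5% Hct final; cpd added by pin tool in DMSO; 72 h, 37 C, 5% CO2; lysis buffer + SYBR Green I, o/n RT dark; FI 485/535; norm. to artemisinin 0.29 uM and DMSO.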

A short description of assay [5]: qHTS for differential inhibitors of proliferation of Plasmodium falciparum line W2 (AID 1883).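 Also: potency is read from the fitted curve at half-maximal effect; parasites grown with compound for 72 h before lysis and staining.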 To be noted: Potency: Plasmodium falciparum W2 proliferation inhibition.
Assay [6] deals with Ferritin light chain (Equus caballus) (UniProt P02791). The assay can be described thus: qHTS Validation Assay for Identification of Novel General Anesthetics (AID 2323). Also: series mostly up to about 77 µM; % is scaled to controls: 0 for no effect and ±100 for the full control effect. Put shortly: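 10 uM horse-spleen apoferritin + 1-AMA (50% saturated, PBS); cpd pin-transferred, 10 min RT. Ex 380/Em 535 nm endpoint. Activity normalized between free 1-AMA and 1-AMA/apoferritin; 4-parameter Hill fit of concentration-response.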
Sequence of Ferritin light chain (Equus caballus) (P02791 2-175 limits assumed): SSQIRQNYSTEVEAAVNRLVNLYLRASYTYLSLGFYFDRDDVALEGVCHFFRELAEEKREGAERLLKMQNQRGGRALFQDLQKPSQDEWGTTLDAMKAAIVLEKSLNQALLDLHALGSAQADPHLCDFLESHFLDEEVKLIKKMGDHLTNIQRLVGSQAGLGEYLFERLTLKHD

Assay [7] concerns the target ATP-dependent DNA helicase Q1 (Homo sapiens) (UniProt P46063). The assay can be described thus: qHTS Validation Assay for Inhibitors of RecQ-Like Dna Helicase 1 (RECQ1) (AID 2353).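 Also: plate controls were DMSO vehicle for no effect and enzyme-free control for full effect.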 The method, boiled down:
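RECQ1T1 50 nM; forked duplex (20 bp + 30-nt ss tails) 200 nM, ATP 2 mM final; pH 8.0, 2 mM MgCl2, 2.5 ug/ml poly(dI-dC); 15 min compound preincubation; discontinuous kinetic read over 2 h at RT.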

Assay [8] concerns the target RecQ-like DNA helicase BLM (Homo sapiens) (UniProt P54132). The experiment in a line: qHTS Validation Assay for Inhibitors of Bloom's syndrome helicase (BLM) (AID 2364).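 Also: plate controls were DMSO vehicle for no effect and enzyme-free control for full effect.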 Put shortly:
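50 nM BLM preincubated 15 min at room temperature with compound in pH 8.0 Tris buffer containing 2.5 ug/ml poly(dI-dC); started with 200 nM TAMRA/BHQ-2 forked duplex and 2 mM ATP (final). Unwinding read as TAMRA fluorescence increase, two reads 2 h apart.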

Assay [9] can be described thus: Validation screen for inhibitors of Lassa infection (AID 463096; calls by dose curve; also: % is scaled to controls: 0 for no effect and ±100 for the full control effect).
Assay [10] in a line: Validation screen for small molecules that induce DNA re-replication in MCF 10A normal breast cells (AID 463097). Also: 0% is about no effect; nearly all actives have a fitted effect of over 60% in size. The method, boiled down: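 250 MCF 10A cells/well; compound pin-transferred; 48 hr, 37 C, 5% CO2; Hoechst 40 min; imaged 405/500-530 nm. Hits = more high-intensity nuclei.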
The target of assay [11] is Transient receptor potential cation channel subfamily V member 1 (Homo sapiens) (UniProt Q8NER1). The experiment in a line: HTS Assay for Compounds that Act as Enhancers of the Vanilloid Receptor 1 (AID 488979). Also: 0% is about no effect. The method, boiled down:
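TRPV1 cells loaded with Fluo-8 calcium dye; compound added and Ca2+ signal (ex 480/em 520 nm) followed 3 min, then capsaicin at EC20 added and read 2 more min to detect enhancement.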

In assay [12] the target is Thyrotropin receptor (Homo sapiens) (UniProt P16473). The assay can be described thus: qHTS Assay for Antagonists of the Thyroid Stimulating Hormone Receptor (AID 488980). Also: series mostly up to about 58 µM; 0% is about no effect. The method, boiled down:
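TSHR-HEK293 cells; 70 uM RO 20-1724 PDE inhibitor; compound + EC80 TSH (4 nM final); anti-cAMP cryptate antibody/cAMP-d2 in lysis buffer, 30 min RT; HTRF 665/620 nm read.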

Assay [13] has as its target Thyrotropin-releasing hormone receptor (Homo sapiens) (UniProt P34981). The assay can be described thus: qHTS for Small Molecule Agonists and Allosteric Enhancers of Human TRH Receptor: Validation Screen for Agonists (AID 493127;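 active = calcium activation more than 3 SD above the typical response in the agonist read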;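 also: intracellular calcium rise by fluo-8 fluorescence before TRH EC20 addition; 0% is about no effect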). The note with it: TRH receptor agonist cell assay; at 2 µM; active compounds read high. Put shortly:
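Read-out: intracellular calcium release measured kinetically by FDSS (fluo-8, ex 480/em 530 nm), 1 reading/s after a 10-cycle baseline. TRHR cells, 2000/well, cultured 18 h at 33.5C, dye-loaded at room temp. Compound-evoked positive calcium signal flags agonists.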

For assay [14], the target named is Galactokinase (Homo sapiens) (UniProt P51570). The assay can be described thus: qHTS Validation Assay for Inhibitors of Human Galactokinase (GALK) (AID 493189). Also: 0% is about no effect. The method, boiled down: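 Luminescence from leftover ATP (Kinase-Glo Plus, 10 min) served as read-out after a 1 h room-temperature reaction of 5 nM GALK, 100 uM galactose and 35 uM ATP at pH8.0.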
Assay [15] in a line: Validation screen for small molecules that induce DNA re-replication in SW480 colon adenocarcinoma cells (AID 504364). Also: 0% is about no effect. Put shortly: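 Read-out: total Hoechst intensity of nuclei by fluorescence scanning imager; hits raise the fraction of nuclei with elevated DNA content. Cells received compound for 48 hr at 37 C before a 40 min stain.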
The target of assay [16] is Voltage-gated inwardly rectifying potassium channel KCNH2 (Homo sapiens) (UniProt Q12809). The assay can be described thus: qHTS Assay for Small Molecule Inhibitors of the Human hERG Channel Activity (AID 588834).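 Also: top concentration of the series differs between compounds; % is scaled to controls: 0 for no effect and ±100 for the full control effect; lower thallium flux fluorescence means stronger hERG block; nearly all actives have a fitted effect of over 50% in size.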 The method, boiled down:
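Thallium-flux (FluxOR) read-out on FDSS: fluorescence read 10 s before and 2 min after stimulation buffer. hERG-BacMam-transduced U2OS cells, compound exposure about 10 min. AC50 by standard Hill equation.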

For assay [17], the target named is Furin (Homo sapiens) (UniProt P09958). The assay can be described thus: Furin counterscreen qHTS for Zika virus inhibitors (AID 1347149). Also: potency is read from the fitted curve at half-maximal effect; nearly all actives have a fitted effect of over 70% in size. Put shortly:
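Counterscreen measures cleavage of 2 microM BOC-RVRR-AMC, below its ~15 microM Km, by 5 nM full-length human furin at pH 7.0 after a 15-min compound preincubation. Inhibition derives from the 15-min fluorescence increase at 37C.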

Assay [18] concerns Zika virus NS2B-NS3 protease (linked construct). The experiment in a line: Confirmatory screen NINDS AMC qHTS for Zika virus inhibitors (AID 1347152). Also: potency is read from the fitted curve at half-maximal effect; nearly all actives have a fitted effect of over 70% in size. Put shortly: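 Linked NS2B-NS3 1 nM, Tris pH 8.0/0.01% Tween 20; cpd 15 min RT dark; + Nle-KRR-AMC 10 µM (Km 18.3 µM); read 0 and 15 min, 340/450 nm; %inh vs controls, 4-param Hill.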
Assay [19] concerns Zika virus NS2B-NS3 protease (unlinked complex). The assay can be described thus: Confirmatory screen GU AMC qHTS for Zika virus inhibitors (AID 1347153).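 Also: enzyme at 25 nM with substrate at 10 µM below its Km of 18.3 µM; potency is read from the fitted curve at half-maximal effect; nearly all actives have a fitted effect of over 70% in size.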 The method, boiled down: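 Noncovalent NS2B hydrophilic domain/NS3 protease complex (25 nM) in 10 mM Tris-HCl pH 8.0, 0.01% Tween 20 was preincubated 15 min at room temperature with compounds. Then 10 µM AMC substrate (Km 18.3 µM) was added; fluorescence was read over 15 min and fitted to a 4-parameter Hill equation.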

Assay [20] relates to Zika virus NS2B-NS3 protease. The experiment in a line: Primary screen GU AMC qHTS for Zika virus inhibitors (AID 1347154). Also: potency is read from the fitted curve at half-maximal effect; nearly all actives have a fitted effect of over 70% in size. The method, boiled down: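 Unlinked Zika NS2B hydrophilic domain–NS3 protease complex at 25 nM in 10 mM Tris-HCl pH 8.0, 0.01% Tween 20, with an AMC peptide substrate. Fluorescence change (340/450 nm) over 15 min at room temperature, normalized to controls, fitted to 4-parameter Hill.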

A short description of assay [21]: Vero cells viability qHTS for Zika virus inhibitors (AID 1347167). Also: % is scaled to controls: 0 for no effect and ±100 for the full control effect. The method, boiled down: (§1)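 qHTS titration; 24-48 h compound exposure, 37 degrees C/5% CO2; DMEM, 4% FBS; CellTiter Glo ATP luminescence.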
A short description of assay [22]: HepG2 cells viability qHTS for Zika virus inhibitors (AID 1347168). Also: % is scaled to controls: 0 for no effect and ±100 for the full control effect. Put shortly: as §1
The nature of assay [23]: Tertiary RLuc qRT-PCR qHTS assay for Zika virus inhibitors (AID 1347169). Also: top concentration of the series differs between compounds; % is scaled to controls: 0 for no effect and ±100 for the full control effect; nearly all actives have a fitted effect of over 55% in size. The method, boiled down:
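Luminescence read-out: live-cell Renilla luciferase substrate applied to infected Vero cells, signal measured after 1-1.5 hrs. Cells had received compound before ZIKV-RLuc (Cambodian strain, MOI 1-2) infection and were incubated 48-72 hrs at 37 degrees C.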

The nature of assay [24]: Primary qHTS for small molecule stabilizers of the endoplasmic reticulum resident proteome: Secreted ER Calcium Modulated Protein (SERCaMP) assay (AID 1508630). Also: % is scaled to controls: 0 for no effect and ±100 for the full control effect. Put shortly: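 The SH-SY5Y reporter protocol was run at 3 concentrations up to 38.3 uM (primary) or 11 concentrations (follow-up): 16 h compound, 100 nM thapsigargin for 4 h, then extracellular luciferase luminescence.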

Unmarked numbers belong to inactive results. Records with an inconclusive call do not appear. Activity calls are given as the source filed them. Unless noted, calls follow the shape of the dose curve; as a rule, active = well fitted curve in the direction sought with a large enough effect; inconclusive = small, poorly fitted or top-dose-only effect, or another doubt; inactive = no such curve, though single readings can be large; an effect the other way counts as inactive or inconclusive.

Sequence of Transient receptor potential cation channel subfamily V member 1 (Homo sapiens) (Q8NER1 whole entry, looked up): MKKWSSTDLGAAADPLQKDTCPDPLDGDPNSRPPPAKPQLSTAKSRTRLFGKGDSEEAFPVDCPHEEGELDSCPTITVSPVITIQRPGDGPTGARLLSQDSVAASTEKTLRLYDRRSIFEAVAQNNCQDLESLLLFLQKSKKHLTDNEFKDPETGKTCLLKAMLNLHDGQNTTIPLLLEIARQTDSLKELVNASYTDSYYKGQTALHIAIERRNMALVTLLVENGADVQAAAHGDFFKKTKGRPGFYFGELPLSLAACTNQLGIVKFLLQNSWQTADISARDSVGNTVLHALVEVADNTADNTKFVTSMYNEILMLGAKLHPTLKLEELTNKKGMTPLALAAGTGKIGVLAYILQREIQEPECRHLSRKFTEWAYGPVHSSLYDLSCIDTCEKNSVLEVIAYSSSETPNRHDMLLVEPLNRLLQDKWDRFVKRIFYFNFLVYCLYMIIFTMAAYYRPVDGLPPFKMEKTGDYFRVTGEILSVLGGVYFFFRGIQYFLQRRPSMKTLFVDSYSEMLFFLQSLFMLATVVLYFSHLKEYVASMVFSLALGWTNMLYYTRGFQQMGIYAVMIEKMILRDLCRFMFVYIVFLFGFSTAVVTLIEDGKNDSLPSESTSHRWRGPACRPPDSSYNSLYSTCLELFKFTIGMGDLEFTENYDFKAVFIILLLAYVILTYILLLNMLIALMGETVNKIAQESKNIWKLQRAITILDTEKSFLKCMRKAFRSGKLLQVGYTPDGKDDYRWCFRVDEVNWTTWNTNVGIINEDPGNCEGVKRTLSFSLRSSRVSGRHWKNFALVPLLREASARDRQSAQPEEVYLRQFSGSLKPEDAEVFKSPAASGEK
Sequence of Voltage-gated inwardly rectifying potassium channel KCNH2 (Homo sapiens) (Q12809 whole entry, looked up): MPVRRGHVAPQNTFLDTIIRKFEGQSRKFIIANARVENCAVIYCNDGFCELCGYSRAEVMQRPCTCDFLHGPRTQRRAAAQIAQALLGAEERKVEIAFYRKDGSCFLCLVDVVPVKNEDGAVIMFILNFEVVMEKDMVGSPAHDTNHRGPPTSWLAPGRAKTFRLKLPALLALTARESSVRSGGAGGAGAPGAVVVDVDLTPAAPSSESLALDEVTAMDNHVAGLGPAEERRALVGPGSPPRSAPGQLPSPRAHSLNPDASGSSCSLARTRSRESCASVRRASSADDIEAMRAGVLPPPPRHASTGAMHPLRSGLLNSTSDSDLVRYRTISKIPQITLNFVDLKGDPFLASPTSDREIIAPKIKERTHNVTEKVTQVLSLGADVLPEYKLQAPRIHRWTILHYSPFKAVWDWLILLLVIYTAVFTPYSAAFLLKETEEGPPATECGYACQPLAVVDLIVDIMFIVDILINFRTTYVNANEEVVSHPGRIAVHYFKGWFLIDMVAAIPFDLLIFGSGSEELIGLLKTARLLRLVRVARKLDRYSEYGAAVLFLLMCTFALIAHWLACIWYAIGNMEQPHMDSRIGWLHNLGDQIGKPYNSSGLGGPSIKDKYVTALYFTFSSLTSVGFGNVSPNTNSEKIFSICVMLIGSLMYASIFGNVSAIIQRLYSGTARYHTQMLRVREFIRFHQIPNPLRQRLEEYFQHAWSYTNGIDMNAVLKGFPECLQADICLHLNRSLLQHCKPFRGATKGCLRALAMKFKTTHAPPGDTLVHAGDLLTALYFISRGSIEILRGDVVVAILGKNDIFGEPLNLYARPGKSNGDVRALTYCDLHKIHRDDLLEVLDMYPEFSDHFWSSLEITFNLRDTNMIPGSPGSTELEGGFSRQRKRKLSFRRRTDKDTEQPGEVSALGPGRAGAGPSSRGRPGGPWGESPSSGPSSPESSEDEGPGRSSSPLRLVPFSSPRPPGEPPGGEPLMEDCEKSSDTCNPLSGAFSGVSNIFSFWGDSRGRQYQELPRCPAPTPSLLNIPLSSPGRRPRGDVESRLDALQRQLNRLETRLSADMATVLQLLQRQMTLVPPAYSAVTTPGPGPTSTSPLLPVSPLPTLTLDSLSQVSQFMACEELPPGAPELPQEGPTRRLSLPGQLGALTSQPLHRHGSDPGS
Sequence of ATP-dependent DNA helicase Q1 (Homo sapiens) (P46063 whole entry, looked up): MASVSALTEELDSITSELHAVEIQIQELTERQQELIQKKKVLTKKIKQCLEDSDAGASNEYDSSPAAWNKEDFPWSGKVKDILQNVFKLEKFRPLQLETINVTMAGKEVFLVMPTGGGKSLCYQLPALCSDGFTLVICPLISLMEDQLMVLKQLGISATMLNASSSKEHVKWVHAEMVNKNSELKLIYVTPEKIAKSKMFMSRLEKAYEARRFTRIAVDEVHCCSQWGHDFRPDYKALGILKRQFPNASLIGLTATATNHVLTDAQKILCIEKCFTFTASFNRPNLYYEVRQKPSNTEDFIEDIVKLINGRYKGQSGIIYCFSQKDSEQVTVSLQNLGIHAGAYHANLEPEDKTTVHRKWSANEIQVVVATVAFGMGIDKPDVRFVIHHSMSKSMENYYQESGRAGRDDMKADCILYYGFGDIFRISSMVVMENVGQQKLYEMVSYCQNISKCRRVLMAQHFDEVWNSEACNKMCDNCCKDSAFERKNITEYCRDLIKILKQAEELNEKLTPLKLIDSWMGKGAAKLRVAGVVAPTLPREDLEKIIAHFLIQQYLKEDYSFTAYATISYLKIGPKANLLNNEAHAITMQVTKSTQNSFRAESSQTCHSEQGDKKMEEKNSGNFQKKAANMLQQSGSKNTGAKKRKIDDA
Sequence of RecQ-like DNA helicase BLM (Homo sapiens) (P54132 whole entry, looked up): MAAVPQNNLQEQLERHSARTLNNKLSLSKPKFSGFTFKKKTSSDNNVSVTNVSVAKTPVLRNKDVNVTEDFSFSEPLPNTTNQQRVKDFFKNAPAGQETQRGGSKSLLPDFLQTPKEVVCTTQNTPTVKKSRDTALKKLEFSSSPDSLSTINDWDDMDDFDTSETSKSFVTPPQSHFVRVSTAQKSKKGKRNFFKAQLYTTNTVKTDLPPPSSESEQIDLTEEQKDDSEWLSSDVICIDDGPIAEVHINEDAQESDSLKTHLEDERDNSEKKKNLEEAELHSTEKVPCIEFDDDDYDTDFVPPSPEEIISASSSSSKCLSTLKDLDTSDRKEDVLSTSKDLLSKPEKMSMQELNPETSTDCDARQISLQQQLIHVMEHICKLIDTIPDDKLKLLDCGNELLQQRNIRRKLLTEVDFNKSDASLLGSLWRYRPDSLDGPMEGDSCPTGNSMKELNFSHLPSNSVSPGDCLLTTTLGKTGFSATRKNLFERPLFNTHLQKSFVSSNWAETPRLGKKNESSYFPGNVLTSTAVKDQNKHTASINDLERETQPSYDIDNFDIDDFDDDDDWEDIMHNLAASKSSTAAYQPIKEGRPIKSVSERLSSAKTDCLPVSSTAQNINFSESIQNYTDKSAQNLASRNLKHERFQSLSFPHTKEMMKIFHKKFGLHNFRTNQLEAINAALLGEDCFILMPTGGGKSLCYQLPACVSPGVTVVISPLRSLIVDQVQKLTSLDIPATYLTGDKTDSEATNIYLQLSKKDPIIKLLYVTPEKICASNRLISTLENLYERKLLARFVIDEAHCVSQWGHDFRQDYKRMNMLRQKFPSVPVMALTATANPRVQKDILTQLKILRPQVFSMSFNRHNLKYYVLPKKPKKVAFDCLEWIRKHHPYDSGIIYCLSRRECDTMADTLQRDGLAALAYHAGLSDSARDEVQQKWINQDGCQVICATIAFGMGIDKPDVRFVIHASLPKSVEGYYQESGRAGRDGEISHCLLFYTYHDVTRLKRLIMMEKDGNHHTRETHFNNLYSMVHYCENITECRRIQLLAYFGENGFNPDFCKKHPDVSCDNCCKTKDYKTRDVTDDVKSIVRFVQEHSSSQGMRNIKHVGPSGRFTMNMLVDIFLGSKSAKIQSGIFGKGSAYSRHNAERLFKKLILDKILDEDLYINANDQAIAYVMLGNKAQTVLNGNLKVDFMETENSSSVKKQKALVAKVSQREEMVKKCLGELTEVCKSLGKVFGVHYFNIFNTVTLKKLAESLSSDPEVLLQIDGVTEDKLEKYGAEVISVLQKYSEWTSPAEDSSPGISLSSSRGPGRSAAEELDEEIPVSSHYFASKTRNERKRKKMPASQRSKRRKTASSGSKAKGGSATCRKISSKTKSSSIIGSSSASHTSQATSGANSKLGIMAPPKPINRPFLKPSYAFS
Sequence of Thyrotropin receptor (Homo sapiens) (P16473 whole entry, looked up): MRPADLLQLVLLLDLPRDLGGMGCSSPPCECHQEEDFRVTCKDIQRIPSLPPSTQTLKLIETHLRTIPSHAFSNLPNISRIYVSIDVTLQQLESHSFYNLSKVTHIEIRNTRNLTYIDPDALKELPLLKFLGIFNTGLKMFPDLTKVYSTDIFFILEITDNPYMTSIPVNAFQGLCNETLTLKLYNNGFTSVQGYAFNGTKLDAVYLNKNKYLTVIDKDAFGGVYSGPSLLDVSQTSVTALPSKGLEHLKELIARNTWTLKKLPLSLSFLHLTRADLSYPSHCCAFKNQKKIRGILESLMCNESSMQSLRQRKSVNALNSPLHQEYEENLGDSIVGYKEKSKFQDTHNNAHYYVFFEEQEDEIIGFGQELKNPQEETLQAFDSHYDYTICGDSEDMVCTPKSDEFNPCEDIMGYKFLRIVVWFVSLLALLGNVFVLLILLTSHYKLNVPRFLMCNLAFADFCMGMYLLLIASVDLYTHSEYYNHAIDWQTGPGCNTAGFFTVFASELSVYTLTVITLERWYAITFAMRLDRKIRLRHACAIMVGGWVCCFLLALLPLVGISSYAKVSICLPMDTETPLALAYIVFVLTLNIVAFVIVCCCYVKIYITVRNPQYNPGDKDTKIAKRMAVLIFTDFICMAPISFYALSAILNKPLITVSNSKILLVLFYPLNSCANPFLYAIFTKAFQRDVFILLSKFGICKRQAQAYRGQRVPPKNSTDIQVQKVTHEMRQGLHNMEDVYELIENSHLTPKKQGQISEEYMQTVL

Regarding `COC(=O)c1cc2c(cn1)[nH]c1ccccc12`, the outcome in [1], in assay [6], in [11], in [12] and in assay [14] was inactive. For the same compound, the Potency in assay [2] was 11.2 µM (active); in assay [5], 12.6 µM (active); in [17], 24.1 µM (active); in assay [18], 24.1 µM (active); in assay [19] it was 24.1 µM (active); in [20], 23.8 µM (active). Besides, the Potency entry in assay [3], in [4], in [7], in assay [8], in [9] and in assay [10] was “inactive” each time. Further, the Potency result in [15], in [16], in assay [21], in [22], in [23] and in [24] was “inactive” in each case. The activation in [13] was 1.44%.
